# Values joined by “and” are separate entries in the source; they are usually repeats but may differ in a detail not shown here. Identical values can stand only once. Results filed as inconclusive are left out. Values without a mark were called inactive. Active and inactive are the calls of the source. Calls come from the whole dose curve; as a rule, active = well fitted inhibition curve with a large enough effect in the repeat runs; inconclusive = weak or mixed curves, or effect the other way; inactive = no such curve, though single readings can be large or run the other way.
# Target: Nuclear receptor ROR-gamma (Homo sapiens) (UniProt P51449)
# Experiment: qHTS assay to identify small molecule antagonists of the retinoid-related orphan receptor gamma (ROR-gamma) signaling pathway (AID 1159521; note: nearly all actives have a fitted effect of over 50% in size; for activity change, negative = inhibition: top concentration of the series differs between compounds)
# Details: Tet-on RORgamma CHO cells, RORE-luciferase, 16 h; series mostly up to 92.4 µM; activity change, negative = inhibition: at the top concentration
# Excerpt: U.S. Tox21 Program National Center for Advancing Translational Sciences [NCATS] NIH Chemical Genomics Center [NCGC] U.S. Environmental Protection Agency [EPA] National Institutes of Environmental Health Sciences [NIEHS] National Toxicology Program [NTP] U.S. Food and Drug Administration [FDA] Tox21 Assay Overview: Nuclear steroid hormone receptors are involved in many biological processes including inflammatory responses, cell proliferation, and apoptosis. Environmental factors or compounds disrupting these nuclear receptor pathways and gene expression may promote susceptibility to immunotoxicants and autoimmune diseases. One important group of these expression factors are the retinoid-related orphan receptors. To assess compounds that may interfere with the retinoid-related orphan receptor gamma (ROR-gamma) transcription factor, a cell-based luciferase assay was used. The CHO cell-based assay utilizes a TET-inducible ROR expression factor and ROR response element-LUC reporter gene. Reporter gene activity was induced using Doxycycline Hyclate and measured after 16 hr incubation. Tet-on ROR gamma CHO cells were used to screen against the Tox21 10K compound library for ROR gamma antagonists by quantification of decreased reporter gene activity in terms of decreased luminescence.
# Tox21 Assay Protocol Summary: Tet-on ROR gamma CHO cells were dispensed at 1,000 cells in 4 uL of culture medium per well into white wall/solid bottom 1536-well plates using a Multidrop Combi (Thermo Scientific, Waltham, MA) dispenser. Following incubation at 37 C and 5% CO2 for 4 hr, 23 nL of compounds dissolved in DMSO, positive controls or DMSO only were transferred by a Pintool station (Kalypsys, San Diego, CA) and after 2 hr incubation at 37 C, one ul of 1 uM (final concentration) of Doxycycline Hyclate was added to all the wells by using a Flying Reagent Dispenser (FRD) (Aurora Discovery, San Diego, CA). After 16 hr incubation at 37 C and 5% CO2, 5 uL of ONE-Glo reagent (Promega Corporation, Madison, WI) was added to each assay plate using FRD. After 30 min incubation at room temperature, luminescence was quantified on a ViewLux plate reader (Perkin Elmer, Waltham, MA).
# % is set by controls: 0 for no effect and ±100 for the full control effect; potency is the fitted concentration of half-maximal effect.
SMILES,"activity change, negative = inhibition",Potency
CCCSP(=S)(OCC)Oc1ccc(SC)cc1 (stereo not given),4.79%,–
NNCCO,-0.692%,–
CCC1CCC(=O)O1 (stereo not given),11.8%,–
C=CC(=O)NC(C)(C)CC(C)=O,16.6%,–
COc1ccc2c(c1OC)C(=O)O[C@H]2[C@@H]1c2cc3c(cc2CCN1C)OCO3,-9.6% [at 42.5 µM],–
NCCc1cc(O)c(O)cc1O,-2.1% [at 42.5 µM],–
C#CC(O)(C=CCl)CC (stereo not given),-3.41% [at 42.5 µM],–
CCCCOC(=O)CCC(=O)OCCCC,3.44%,–
Cc1ccccc1,-22%,–
C[Si](Cn1cncn1)(c1ccc(F)cc1)c1ccc(F)cc1,–,31.6 µM (active) and 43.3 µM (active)
O=S(=O)(Cl)Cl,-3.15%,–
CC(C)(C)N(NC(=O)c1ccc(Cl)cc1)C(=O)c1ccccc1,-6.79%,–
C[CH2][Hg][S]c1ccccc1C(=O)O,–,611 nM (active) and 1.33 µM (active)
Nc1ccccc1C(=O)OCC(O)CO (stereo not given),24.9% [at 42.5 µM],–
C[N+](C)(C)CCOC(=O)C(O)(c1ccccc1)c1ccccc1,-0.262% [at 42.5 µM],–
O=C(Cc1ccccc1)c1ccccc1,36%,–
CCCCCCCCn1sccc1=O,–,6.13 µM (active) and 9.05 µM (active)
CC(C)C1(C)N=C(c2ncccc2C(=O)O)NC1=O (stereo not given),12.5%,–
COC(=O)C1(O)c2ccccc2-c2ccccc21,-5.85%,–
COc1ccccc1N1CCNCC1,5.42% [at 42.5 µM],–

SMILES,"activity change, negative = inhibition",Potency
c1ccc2c(c1)sc1ccccc12,–,inactive
CC(C)(C)c1ccc(CCOc2ncnc3ccccc23)cc1,4.49%,–
C=CCSSCC=C,0.505%,–
OCCCl,0.748%,–
CN(C1CCCCC1)C1CCCCC1,-17.3%,–
CN1CC[C@]23c4c5ccc(O)c4O[C@H]2[C@@H](O)C=C[C@H]3[C@H]1C5,54.8%,–
CCOC(=O)c1cncn1C(C)c1ccccc1 (stereo not given),13.2% [at 42.5 µM],–
COC1=CC(=O)O[C@@H](/C=C/c2ccc3c(c2)OCO3)C1,-19.8%,–
CC(Cc1ccccc1)NCc1ccccc1Cl (stereo not given),-5.28% [at 42.5 µM],–
C#C[C@]1(O)CC[C@H]2[C@@H]3CCC4=CC(=O)CCC4=C3C=C[C@@]21CC,–,9.44 µM (active)
CN(C)C(=O)Nc1cccc(OC(=O)NC(C)(C)C)c1,2.13%,–
CCC1(C2=NCCN2)Cc2ccccc2O1 (stereo not given),-5.15% [at 42.5 µM],–
CCOP(=S)(OCC)SCSc1cc(Cl)ccc1Cl,13.5%,–
Nc1ccccc1C(=O)OCCc1ccccc1,–,inactive
Oc1cccc(Cl)c1,3.2%,–
CC(C)(C#N)C(C)(C)C#N,43.6%,–
CCCC1CCCCN1 (stereo not given),4.65% [at 42.5 µM],–
Nc1c(Br)cc(Br)c2c1C(=O)c1ccccc1C2=O,13.2% [at 19 µM],–
C[C@]12C=CC3=C4CCC(=O)C=C4CC[C@H]3[C@@H]1CC[C@@H]2O,-22.4%,–
C=CCOC(=O)C(C)(C)OC(=O)c1cc(-n2c(=O)cc(C(F)(F)F)n(C)c2=O)ccc1Cl,-7.99%,–

# From PubChem BioAssay (Tox21)
